Among all 52,000 compounds or so, about 4,300 (8.3%) were called active. This is one part of a sample in which actives are shown more often than they occur. Unmarked numbers belong to inactive results. No stated cut-off is given here; in the data, active means survival mostly below about 52% (no sharp cut-off); inactive means mostly above about 56%.

For this assay, the system named is DeltatarO mutant. Nature of the assay: S. aureus survival, RN4220 and DeltatarO strains – OD600, teichoic acid synthesis inhibitors, primary screen (AID 463173). Conditions: S. aureus RN4220 wild type/DeltatarO growth, OD600, 18 h, stronger effect = lower value, screened at 18.75 µg/mL (by protocol).
On to `CCOc1ccccc1NC(=O)CN1C(=O)CC(c2ccc(C)c(C)c2)=Nc2ccccc21`, for which the survival is 74%.

As for `CCC(CC)C(=O)N1CCN(Cc2ccccc2)CC1`, the survival was 94%.

As to `COc1ccc(CCNC(=O)c2ccc3c(c2)N(Cc2ccccc2C)C(=O)c2ccccc2S3)cc1OC`, the survival was 118%.

Turning to `CCc1cccc(C)c1NC(=O)Cn1ncc2c3ccccc3n(Cc3ccccc3)c2c1=O`, the survival is 86%.

Regarding `Cc1ccc(NC(=O)CN2C(=O)COc3ccc(S(=O)(=O)N4CCOCC4)cc32)cc1N(C)C`, the survival was 99%.

For the compound `COc1ccc(OC)c(NC(=O)c2cc3c(=O)n4cccc(C)c4nc3n2C)c1`, the survival was 65%.

With `COc1ccc(-n2c(SCC(=O)N3CCCc4ccccc43)nc3c([nH]c4ccccc43)c2=O)cc1`, the survival was 101%.

For the compound `COc1cc(C2c3c(-c4ccc(C)cc4)n[nH]c3C(=O)N2c2ccc(F)cc2)ccc1O` (configuration not stated), the survival is 95%.

On to `COc1ccc(NC(=O)C(C)N2Cc3ccccc3C2=O)cc1OC` (configuration not stated), for which the survival was 101%.

For the compound `Cc1ccccc1NC(=O)N1CCCC(c2nc(-c3ccc(F)cc3)no2)C1` (configuration not stated), the survival is 93%.

As to `CCCCCC[N+]1(CCO)CCOCC1`, the survival is 81%.

As for `COc1cc(OC)c(NC(=O)C(C)n2c(=O)cc(-c3ccccc3)c3c(C)nn(C)c32)cc1Cl` (configuration not stated), the survival is 83%.

As to `COc1ccc(-c2cc(C(F)(F)F)nc(SCC(=O)NCCc3ccccc3)n2)cc1OC`, the survival was 58%.

For the compound `CCOC(=O)C1CCN(C(=O)Cn2ncc3c([nH]c4ccc(C)cc43)c2=O)CC1`, the survival is 72%.

Consider `O=C(Nc1ccc(Cl)cc1)N1CCN(c2ccc3nnc(-c4ccccc4)n3n2)CC1`, for which the survival is 72%.

In the case of `Cc1ccc(-c2onc(C)c2C)cc1S(=O)(=O)NCc1ccc(N(C)C)cc1`, the survival was -2% (active).

On to `COc1ccc(CCNC(=O)C(=O)NCC(c2ccco2)S(=O)(=O)c2cccs2)cc1` (configuration not stated), for which the survival is 99%.

Consider `COc1ccc2c(c1)CCc1c(C(=O)Nc3c(C)nn(Cc4ccc(Cl)c(Cl)c4)c3C)noc1-2`, for which the survival is 153%.

With `Cn1ncc2nc(SCC(=O)Nc3ccc(Br)cc3F)n(Cc3ccccc3)c(=O)c21`, the survival is 29% (active).

`Cc1ccc(C)c(CN2C(=O)c3ccccc3S(=O)c3ccc(C(=O)NCc4ccco4)cc32)c1` (configuration not stated): the survival was 72%.

For the compound `CCC(C#CCN1CCCCC1)(CC)OC(C)=O`, the survival was 98%.

Take `COc1cccc(CN2C(=O)c3ccccc3Sc3ccc(C(=O)N(C)Cc4ccccc4)cc32)c1`: the survival is 79%.

For the compound `COc1ccc(CCNc2oc(COc3ccc(Cl)cc3)nc2C#N)cc1OC`, the survival was 74%.

As to `CCOC(=O)CSc1nnc(COc2cccc(C)c2)o1`, the survival was 42% (active).

With `CCCOc1ccc(C2C(=O)N(C3CCCCC3)CC(=O)N2C2CCCCC2)cc1OC` (configuration not stated), the survival was 91%.

In the case of `O=C(Nc1ccccc1C(F)(F)F)N1CCN(c2ccc3nnc(-c4ccc(F)cc4)n3n2)CC1`, the survival is 58%.

For `COc1ccc(N2CCN(c3ncnc4c3cnn4C)CC2)cc1`, the survival is 75%.

Turning to `CCOc1ccc(Br)cc1C1C(C(=O)OC)=C(C)NC2=C1C(=O)c1ccccc12` (configuration not stated), the survival was 48%.

Take `CC(C)NC(=O)Cc1ccc(Br)cc1`: the survival was 80%.

Regarding `Cc1ccc2c(c1)CC(C)N2S(=O)(=O)c1nnc(NC(=O)c2ccccc2F)s1` (configuration not stated), the survival is 9% (active).

`CC(C)(C)C(=O)OCc1cc(=O)n2nc(C3CC3)sc2n1`: the survival is 80%.

`O=C1C2C3C=CC(C3)C2C(=O)N1CCCCN1C(=O)C2C3C=CC(C3)C2C1=O` (configuration not stated): the survival is 93%.

In the case of `COc1ccc(-c2nc3ccccc3n2Cc2ccc(Cl)cc2)cc1`, the survival is 6% (active).

Consider `COc1cc(OC)c(NC(=O)COc2ccccc2-c2nnc(-c3ccccc3)o2)cc1Cl`, for which the survival was 95%.

For `Cc1ccc(-c2ccc(=O)n(CC(=O)Nc3ccc(F)c(Cl)c3)n2)cc1C`, the survival was 82%.

For `CCCCNC(=O)c1ccc2c(c1)N(CC)C(=O)c1ccccc1S2`, the survival was 102%.

In the case of `Cc1cccc(CNC(=O)c2ccc3nc(Cc4ccccc4)oc3c2)c1`, the survival was 124%.

Regarding `CC1=C(C(=O)NCc2cccc(F)c2)C2(CCCCC2)OC1=O`, the survival was 37% (active).

On to `CC(NC(=O)c1cccc(NC(=O)c2nsc3ccccc23)c1)c1ccccc1` (configuration not stated), for which the survival was 115%.

Regarding `CN(C)c1ccc(C(CNC(=O)Cc2ccc(Cl)cc2)N2CCOCC2)cc1` (configuration not stated), the survival was 63%.

As for `CCOC(=O)c1cc(-c2ccccc2)nn1Cc1ccccc1`, the survival was -12% (active).

Regarding `COc1ccccc1NC(=O)C1=C(C)Nc2nnnn2C1c1cc(Br)c(O)c(OC)c1` (configuration not stated), the survival was 55% (active).

`Cc1ccccc1C(=O)Nc1sc2c(c1C(=O)N1CCCCC1)CCC(C(C)(C)C)C2` (configuration not stated): the survival was -2% (active).

With `Cc1cn2c(=O)cc(COC(=O)COc3ccc(F)cc3)nc2s1`, the survival was 70%.

Consider `CCOC(=O)c1ccc(NC(=O)CCn2c(=O)c3cccn3c3ccccc32)cc1`, for which the survival is 91%.

In the case of `Cc1ccc(-n2nc(C(=O)Nc3ccc(C)c(F)c3)c3c4ccccc4n(C)c3c2=O)cc1`, the survival was 92%.

With `CCOc1ccc(-c2c(C)nn3c(C)c(C(=O)Nc4cccc(Cl)c4C)cnc23)cc1OCC`, the survival is 76%.

Take `COc1cc2[nH]c(=O)n(CCCCCC(=O)N3CCN(c4ccc(Cl)cc4)CC3)c(=O)c2cc1OC`: the survival is 67%.

As for `Cc1nc2ccn(Cc3ccccc3)c(=O)c2cc1C(=O)N1CCN(c2ccc(F)cc2)CC1`, the survival was 95%.

`CCOC(=O)c1ccccc1NC(=O)N1CCC(CN2CCCCC2)CC1`: the survival is 83%.

Consider `CCN(c1ccccc1)S(=O)(=O)c1nnc(NC(=O)c2ccco2)s1`, for which the survival was 39% (active).

Turning to `CC(C)c1ccccc1NC(=O)CN1C(=O)c2cccc3cccc1c23`, the survival was 40% (active).

Take `Cc1cccc(OCCn2c(-c3ccc(Cl)cc3)nc3ccccc3c2=O)c1`: the survival was 105%.

On to `Cc1cccc(N2CCN(S(=O)(=O)c3ccc4oc(=O)c5ncn(C)c5c4c3)CC2C)c1` (configuration not stated), for which the survival is 77%.

Turning to `CC(=O)Nc1ccc(NC(=O)CC(C)n2ccc(C)n2)cc1` (configuration not stated), the survival is 52% (active).

Take `CC(=O)N1c2c(cc(Br)cc2S(=O)(=O)Nc2ccc(OC(F)(F)F)cc2)CC1C` (configuration not stated): the survival was 66%.

Turning to `O=C(CSCn1nnc2c(=O)[nH]c(Cc3ccc(F)cc3)nc21)Nc1cccc(C(F)(F)F)c1`, the survival was 64%.

With `CC(C)C(OC(=O)c1cc2occc2n1C(C)C)C(=O)NCC1CCCO1` (configuration not stated), the survival is 67%.

In the case of `Cc1cccc(N2CCN(Cc3nnc(-c4cccc(Br)c4)o3)CC2)c1C`, the survival is 72%.

For `O=C(NCc1ccccc1Cl)c1ccc(Cn2c(SCc3ccccc3)nc3cccnc32)cc1`, the survival is 72%.

In the case of `CCOC(=O)c1[nH]c(Cc2[nH]c(C(=O)OCC)c(C)c2CC(=O)OC)c(CCC(=O)OC)c1C`, the survival was 70%.

With `CCc1ccc(NC(=O)C(=O)NCC(c2cccnc2)N2CCc3ccccc3C2)cc1` (configuration not stated), the survival was 64%.

Consider `Cc1ccc(C)c(Cn2c(=O)n(Cc3ccco3)c(=O)c3oc4ccccc4c32)c1`, for which the survival was 97%.

As to `CC(=O)Nc1ccccc1-c1nc2ccccc2n(CC(=O)Nc2cccc(C(F)(F)F)c2)c1=O`, the survival is 45% (active).

`CCOC(=O)c1cc2ccccc2[nH]c1=O`: the survival is 82%.

Regarding `CCOC(=O)c1sc(NC(=O)/C=C/c2ccc(C(C)C)cc2)c(C(=O)OCC)c1C`, the survival was 52%.

Take `O=S(=O)(c1ccccc1)N1CCCC(c2nc(-c3cccs3)no2)C1` (configuration not stated): the survival is 67%.

Turning to `CN(C)/C=C(\C#N)c1nc2ccccc2[nH]1`, the survival was 73%.

`CC(NC(=O)CSc1n[nH]c(-c2ccccc2Cl)n1)c1nc2ccccc2[nH]1` (configuration not stated): the survival was 72%.

`COc1ccccc1Nc1nn2c(=O)c3ccc(C(=O)N4CCCCC4)cc3nc2s1`: the survival is 71%.

Consider `CCOC(=O)c1ccc(NC(=O)c2cn(-c3ccccc3)nc2-c2ccc(Br)cc2)cc1`, for which the survival is 70%.

Consider `COc1ccc(OCC(=O)N2CCC(c3nc4ccccc4s3)CC2)cc1`, for which the survival was 68%.

Regarding `Cc1ccc(C2C=C(c3ccccc3)Nc3nc(NS(C)(=O)=O)nn32)cc1` (configuration not stated), the survival is 67%.

On to `CCS(=O)(=O)c1ccccc1C(=O)N(Cc1cccnc1)c1nc2cc(C)c(C)cc2s1`, for which the survival is 112%.

Take `COc1cc(OC)cc(C(=O)Nc2cc(-c3nc4ccccc4[nH]3)ccc2C)c1`: the survival is 44% (active).

In the case of `CCN(CC)CCn1c(=N)n(CCOc2ccccc2Cl)c2ccccc21`, the survival is 59%.

As to `CCn1cc(C(=O)NCCc2ccc(C)cc2)c(=O)c2cc(S(=O)(=O)N3CCc4ccccc4C3)ccc21`, the survival was 67%.

For `CCOc1ccc(CCNC(=O)c2sc3ncccc3c2-n2c(C)ccc2C)cc1`, the survival was 106%.

Take `Cc1cccc(NC(=O)N2CCC(CN3CCCCCC3)CC2)c1C`: the survival was 81%.

`CCC(CC)C(=O)OCc1cc(=O)n2nc(C3CC3)sc2n1`: the survival is 62%.

Consider `CC(=O)c1cccc(NC(=O)Cn2ccn3nc(-c4ccccc4)cc3c2=O)c1`, for which the survival is 83%.

`Cc1cc2ncn(S(=O)(=O)c3ccc(S(=O)(=O)NCC4CCCO4)cc3)c2cc1C` (configuration not stated): the survival is 82%.

On to `Cc1cccnc1Nc1nc(-c2cccnc2)cs1`, for which the survival is 48%.

As to `CCc1nccn1S(=O)(=O)c1cc(Br)ccc1Br`, the survival was 43% (active).

Take `Cc1ccccc1-c1noc(-c2ccc(NC3CCCC3)c([N+](=O)[O-])c2)n1`: the survival was 66%.

As for `CN1C(=O)C2(c3ccccc31)N(c1ccccc1)C(=O)CS2(=O)=O` (configuration not stated), the survival was 91%.

On to `COCCCNc1nc2c(c(=O)[nH]c(=O)n2C)n1CC(O)COc1ccc(Cl)cc1` (configuration not stated), for which the survival was 66%.

(Values after PubChem BioAssay AID463173 (ICCB-Longwood Screening Facility, Harvard Medical School, 2010).)
